Experimental data from PubChem BioAssay AID602340 (Broad Institute, 2012).
About 2,600 (0.79%) of roughly 330,000 compounds were called active.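 Rule for the calls: active = mean ATP rescue above about 67%, or every replicate alone reaching that limit (limit read from the data, passing the limit was not always enough); inconclusive = no clear call, values can overlap the other calls; inactive = mean under the limit and some replicate under it.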 The sample as a whole holds a higher share of actives than the screen did.

experiment: protection of differentiated C2C12 cells from simvastatin – single point, plate reader, primary screen (AID 602340); conditions: C2C12 myotubes + simvastatin, ATP luminescence, 48 h; at 7.49 µM; stronger effect = higher value; scaled: DMSO 0, geranylgeraniol control 100;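 note: myotubes were challenged with 10 µM simvastatin during compound exposure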

Row | Compound | rescue of ATP level
1 | O=C(Nc1nnc(Cc2ccc(Cl)cc2)s1)c1cccnc1 | 0.36% (inactive)
2 | O=C(c1cc(-c2cccs2)on1)N1CCCCC1 | 36% (inactive)
3 | CC1(C)Cc2cccc(OCC(N)=O)c2O1 | 113% (active)
4 | CCCS(=O)(=O)N1CCCC(C(=O)NCc2ccco2)C1 (centres undefined) | -3.35% (inactive)
5 | C/C=C/c1ccc2c(c1)O[C@@H](CN(C)CC1CCOCC1)[C@@H](C)CN([C@H](C)CO)S2(=O)=O | 1.59% (inactive)
6 | CC(=O)N1[C@@H]2c3ccc(-c4ccccc4)c(=O)n3C[C@@H]2[C@@H](CO)[C@@H]1C(=O)NCc1ccccc1F | 5.23% (inactive)
7 | O=C(CSc1nc(-c2ccco2)cc(C(F)(F)F)n1)N1CCc2ccccc2C1 | 2.99% (inactive)
8 | Cn1c(=O)n(C)c2cc(C(=O)Nc3ccc(Br)cc3)ccc21 | -4.21% (inactive)
9 | CO[C@@H]1CN(C)C(=O)c2ccc(NS(=O)(=O)c3cccc(Cl)c3)cc2OC[C@H](C)NC[C@H]1C | 0.734% (inactive)
10 | O=C(C[C@H]1CC[C@H]2[C@@H](COC[C@@H](O)CN2CC2CCOCC2)O1)NCc1ccc(Cl)cc1 | 7.95% (inactive)
11 | O=C(C[C@@H]1CC[C@@H]2[C@H](COC[C@H](O)CN2Cc2cccc(-c3ccncc3)c2)O1)N1CCOCC1 | 7.32% (inactive)
12 | O=C(Nc1ccccc1F)N1C[C@H]2[C@@H](c3ccccc31)[C@H](CO)N2C(=O)c1ccccn1 | 45.1% (inactive)
13 | CCOc1ccc(C(=O)Nc2ccc(S(=O)(=O)Nc3cc(C)on3)cc2)cc1 | 10.8% (inactive)
14 | COc1ccc(-n2nnnc2CNC(=O)c2ccc3ccccc3c2)cc1 | -15.7% (inactive)
15 | C[C@H]1CN([C@@H](C)CO)C(=O)c2cc(NC(=O)C3CCCCC3)ccc2O[C@H]1CN(C)C(=O)Nc1ccccc1 | 6.29% (inactive)
16 | CC(=O)NC[C@H]1[C@H](c2ccccc2)[C@@H](CO)N1C(=O)Cc1cccnc1 | 7.36% (inactive)
17 | C[C@@H]1CCCCO[C@H](CN(C)S(C)(=O)=O)[C@@H](C)CN([C@H](C)CO)C(=O)c2cc(NS(=O)(=O)c3ccc(Cl)cc3)ccc2O1 | -21.9% (inactive)
18 | C[C@H]1CN([C@@H](C)CO)S(=O)(=O)c2ccc(Br)cc2O[C@H]1CN(C)C(=O)C1CC1 | 4.28% (inactive)
19 | O=C(Nc1ccccc1)Oc1cccc2cccnc12 | 101% (active)
20 | CO[C@H]1CN(C)C(=O)c2ccc(NC(=O)C3CC3)cc2OC[C@H](C)N(CCc2ccccc2)C[C@H]1C | 15.6% (inactive)
21 | CO[C@H]1CN(C)C(=O)c2ccc(NC(=O)C3CCC3)cc2OC[C@@H](C)N(Cc2ccccn2)C[C@H]1C | 9.17% (inactive)
22 | CC(C)(C)OC(=O)N[C@H](C(=O)OC(C)(C)C)c1ccc(Br)cc1 | -4.69% (inactive)
23 | Cc1noc(C)c1S(=O)(=O)N(C)C[C@@H]1Oc2c(NS(=O)(=O)c3cn(C)cn3)cccc2C(=O)N([C@@H](C)CO)C[C@H]1C | 5.29% (inactive)
24 | COc1ccc(S(=O)(=O)Nc2ccc3c(c2)CC(=O)N([C@H](C)CO)C[C@H](C)[C@H](CN(C)Cc2ccc(C(F)(F)F)cc2)O3)cc1 | 12% (inactive)
25 | Oc1ccc(-c2onc3ccc(Cl)cc23)cc1 | 108% (active)
26 | O=C(O)CC(c1ccccc1)n1cnnn1 (centres undefined) | 86% (active)
27 | O=C(C[C@@H]1C[C@@H]2c3cc(NC(=O)Nc4ccccc4F)ccc3O[C@@H]2[C@@H](CO)O1)NCCc1ccccc1 | -4.6% (inactive)

Row | Compound | rescue of ATP level
28 | C[C@@H]1CN([C@H](C)CO)C(=O)Cc2cc(NC(=O)Cn3cnnn3)ccc2O[C@H]1CN(C)Cc1ccc(Cl)c(Cl)c1 | 18.5% (inactive)
29 | O=C(O)CC(Cn1cnnn1)c1ccccc1 (centres undefined) | 7.4% (inactive)
30 | COc1ccc(C(O)c2nc(-c3ccc4c(c3)OCO4)cs2)cc1 (centres undefined) | 87.4% (active)
31 | COc1cccc(NC(=O)N(C)C[C@@H]2Oc3ncc(Br)cc3C(=O)N([C@@H](C)CO)C[C@H]2C)c1 | 17.2% (inactive)
32 | Cn1c(=O)[nH]c(=O)c2c1nc(N1CCN(C(c3ccccc3)c3ccccc3)CC1)n2CCO | 41.4% (inactive)
33 | CCn1nnnc1SCC(=O)Nc1ccc(N(C)C)cc1 | -19% (inactive)
34 | CCC(CC)c1nnc(NS(=O)(=O)Cc2ccccc2)s1 | 117% (active)
35 | CO[C@H]1CN(C)C(=O)c2ccc(NC(=O)C3CC3)cc2OC[C@@H](C)N(C)C[C@H]1C | 2.87% (inactive)
36 | CC(=O)c1ccc(NC(=O)c2cc(-c3cccs3)on2)cc1 | -12.8% (inactive)
37 | CCOC(=O)CSc1nc2ccc(C)cc2[nH]1 | 11.3% (inactive)
38 | CC(=O)CCS(=O)(=O)c1ccc(C)c(C)c1 | 101% (active)
39 | CCCC(=O)Nc1ccc2c(c1)C(=O)N(C)C[C@@H](OC)[C@@H](C)CN(Cc1cncnc1)[C@@H](C)CO2 | -0.178% (inactive)
40 | CCCC(=O)N(CCc1ccccc1)Cc1nc2ccccc2c(=O)[nH]1 | 4.48% (inactive)
41 | O=C(N/N=C/c1cccc(Br)c1)c1ccc(N2CCCC2=O)cc1 | -20% (inactive)
42 | CC(C)CC#Cc1cnc2c(c1)C(=O)N([C@@H](C)CO)C[C@H](C)[C@@H](CN(C)S(=O)(=O)c1cn(C)cn1)O2 | -12.3% (inactive)
43 | Cc1ccc(S(=O)(=O)NCC(=O)N(CC(=O)NC2CCCCC2)Cc2ccco2)cc1 | 13.6% (inactive)
44 | CCCN1C2CCCC1CC(NC(=O)c1cccc(OC)c1)C2 (centres undefined) | -3.95% (inactive)
45 | Cc1cccc(N(CC(O)CN(C)C)S(=O)(=O)c2ccccc2)c1 (centres undefined) | -10.1% (inactive)
46 | CC(=O)c1c(C)n(-c2ccc(N(C)C)cc2)c2ccc(OCC(N)=O)cc12 | 83.1% (active)
47 | O=C(Nc1cc(C(F)(F)F)ccc1Cl)c1cc2nc3c(c(C(F)(F)F)n2n1)CCCC3 | -15% (inactive)
48 | O=S(=O)(Cc1ccccc1)NCC[C@@H]1CC[C@@H](NS(=O)(=O)c2ccccc2)[C@@H](CO)O1 | 1.31% (inactive)
49 | CNC(=O)C[C@@H]1CC[C@@H]2[C@@H](COc3ccc(NC(=O)Nc4ccccc4OC)cc3C(=O)N2C)O1 | 10.7% (inactive)
50 | C[C@H]1CCCCO[C@@H](CN(C)C(=O)Nc2cccc3ccccc23)[C@@H](C)CN([C@@H](C)CO)C(=O)c2cc(NS(=O)(=O)c3ccc(Cl)cc3)ccc2O1 | 125% (active)
51 | O=C(C[C@@H]1C=C[C@H](NC(=O)Nc2ccc3c(c2)OCO3)[C@H](CO)O1)NCc1ccccc1 | 2.11% (inactive)
52 | COc1ccc(NC(=O)N(C)C[C@H]2Oc3ccc(N(C)C)cc3C(=O)N([C@H](C)CO)C[C@H]2C)cc1 | 34.1% (inactive)
53 | COc1ccccc1NC(=O)N1C[C@H]2[C@@H](c3ccccc31)[C@H](CO)N2Cc1ccc2c(c1)OCO2 | 46.6% (inactive)
54 | CN(CCO)Cc1csc2ccc(Br)cc12 | 14.5% (inactive)

Row | Compound | rescue of ATP level
55 | CC(=O)N(C)C[C@H]1Oc2cc(C#CC3CC3)ccc2S(=O)(=O)N([C@H](C)CO)C[C@@H]1C | 9.57% (inactive)
56 | COc1cc(C2C(C(=O)c3sc(C)nc3C)=C(O)C(=O)N2CCN(C)C)cc(OC)c1OC (centres undefined) | 116% (active)
57 | Cc1ccc(C2=NN(C(=O)CSc3nc(N)cc(N)n3)C(c3ccco3)C2)cc1 (centres undefined) | 159% (active)
58 | CC=Cc1ccc2n(c1=O)C[C@@H]1[C@@H](CO)[C@H](C(=O)NCC(F)(F)F)N(CCc3ccccc3)[C@H]21 (mixture of isomers) | -10.8% (inactive)
59 | C[C@H]1CCCCO[C@H](CN(C)Cc2ccccc2)[C@@H](C)CN([C@@H](C)CO)C(=O)c2cc(NS(C)(=O)=O)ccc2O1 | 0.662% (inactive)
60 | C[C@H](CO)N1C[C@H](C)[C@H](CN(C)C(=O)c2ccccn2)Oc2ncc(-c3ccccc3F)cc2C1=O | 16.4% (inactive)
61 | Cc1[nH]c(=O)c(C(=O)/C=C/c2ccccc2)c2c1CCCC2 | 165% (active)
62 | CCCN1[C@H](C(=O)N[C@H](C)c2ccccc2)[C@@H](CO)[C@@H]2Cn3c(ccc(-c4cccc(F)c4)c3=O)[C@@H]21 | 25.4% (inactive)
63 | CCOC(=O)c1cc2ccccc2n1CC(=O)c1ccccc1 | 14.7% (inactive)
64 | COC(=O)c1sc(N2CCN(Cc3ccccc3)CC2)nc1N | 8.62% (inactive)
65 | Clc1ccccc1SCc1nc2ccccc2[nH]1 | 91.4% (active)
66 | CNC[C@H]1Oc2cc(-c3cccnc3)ccc2S(=O)(=O)N([C@@H](C)CO)C[C@H]1C | -14.4% (inactive)
67 | CCCC(O)C#Cc1cnc2c(c1)C(=O)N([C@H](C)CO)C[C@H](C)[C@H](CN(C)Cc1ccc(F)cc1)O2 (some centres undefined) | -2.92% (inactive)
68 | Cc1ccc(S(=O)(=O)Nc2ccc3c(c2)C(=O)N([C@@H](C)CO)C[C@@H](C)[C@H](CN(C)Cc2ccc(C(F)(F)F)cc2)O3)cc1 | 9.63% (inactive)
69 | CCOCCCN1C(=O)C2C(C(=O)Nc3ccc(OCC)cc3)C3C=CC2(O3)C1C(=O)NC1CCCCC1 (centres undefined) | 9.74% (inactive)
70 | CCS(=O)(=O)Nc1ccc2c(c1)C(=O)N(C)[C@@H]1CC[C@@H](CC(=O)N3CCCCC3)O[C@H]1CO2 | -21.4% (inactive)
71 | COc1ccc(C2(c3ccc(OC)cc3)NC(=O)N(CC(=O)Nc3cc(C)on3)C2=O)cc1 | -1.37% (inactive)
72 | O=C(NN=Cc1ccccc1O)C(=O)NN=Cc1ccccc1O | 1.41% (inactive)
73 | CC1CCN(c2nc3c(c(=O)[nH]c(=O)n3C)n2CCCc2ccccc2)CC1 | 144% (active)
74 | O=C(C[C@H]1C=C[C@H](NC(=O)CN2CCOCC2)[C@@H](CO)O1)NCc1cccc(F)c1 | -2.71% (inactive)
75 | CC(=O)C1=C(O)C(=O)N(c2ccc(Br)cc2)C1c1ccc([N+](=O)[O-])cc1 (centres undefined) | 4.28% (inactive)
76 | C[C@H]1CN([C@@H](C)CO)C(=O)CCCn2nncc2CO[C@H]1CN(C)Cc1cccc(C(=O)O)c1 | -4.85% (inactive)
77 | O=C(Nc1ccc(Cl)cc1)c1cc2nc(C3CC3)cc(C(F)(F)F)n2n1 | 98.2% (active)
78 | C[C@@H]1CN([C@@H](C)CO)C(=O)c2cc(C#CC3CC3)cnc2O[C@@H]1CN(C)C(=O)Cc1ccccn1 | 13.5% (inactive)
79 | C[C@@H]1CN([C@H](C)CO)C(=O)c2cc(C#Cc3ccncc3)cnc2O[C@H]1CN(C)Cc1ccncc1 | -5.15% (inactive)
